# Activity calls are given as the source filed them.
# Key:
# [1] = tested on: Plasmodium falciparum Sir2 (PF13_0152, Sir2A); test: pfSir2 binders on small-molecule microarrays, primary screen, biochemical, small-molecule microarray, 635 nm fluorescence (AID 1098); conditions: small-molecule microarray binding, fluorescence 635 nm; higher = more signal;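 note: score merges spot fluorescence intensity with its signal-to-noise ratio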
# [2] = small-molecule microarray binders of probe aDKK1, primary screen, biochemical, biotinylated probe, 635/667 nm fluorescence (AID 1099); conditions: higher = more signal;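 note: score merges 667nm spot fluorescence with signal to noise across triplicate slides; reference of the scale not given here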
# [3] = small-molecule microarray binders of probe aCHRDL2, primary screen, biochemical, biotinylated probe, 635/667 nm fluorescence (AID 1100); conditions: higher = more signal
# [4] = splicing luciferase reporter signal modulators, primary screen, spliceosome inhibition project, cell-based, HEK293, splice +/- reporter (AID 1101); conditions: luminescence, 24 h, higher = more signal, called active from +8 up or from −8 down;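 note: HEK293 cells carrying a splicing-competent luciferase reporter gene; test concentration not given here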
# [5] = biological target: Fibroblast growth factor 10 (Homo sapiens) (UniProt O15520); test: FGF10 binders on small-molecule microarrays, primary screen, biochemical, small-molecule microarray, 635 nm fluorescence (AID 1102); conditions: FGF10 binding, fluorescence 635 nm, higher = more signal
# [6] = tested on: glycogen synthase kinase-3 (GSK3A per assay name; protocol says GSK3B); test: GSK3 binders on small-molecule microarrays, primary screen, biochemical, small-molecule microarray, 635 nm fluorescence, GSK3A (AID 1103); conditions: small-molecule microarray binding, fluorescence 635 nm; higher = more signal; note: the record names both GSK3A and GSK3B
# [7] = biological target: Epidermal growth factor receptor (Homo sapiens) (UniProt P00533); test: EGFR binders on small-molecule microarrays, primary screen, biochemical, small-molecule microarray, 635 nm fluorescence (AID 1104); conditions: EGFR binding, higher = more signal;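 note: score merges 667 nm emission intensity with spot signal to noise over triplicate slides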
# [8] = biological target: Follistatin-related protein 3 (Homo sapiens) (UniProt O95633); test: FSTL3 binders on small-molecule microarrays, primary screen, biochemical, small-molecule microarray, 635 nm fluorescence (AID 1105); conditions: FSTL3 binding, higher = more signal;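 note: score merges emission near 667 nm and signal to noise per printed spot across three slides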
# [9] = biological target: Dickkopf-related protein 1 (Homo sapiens) (UniProt O94907); test: DKK1 binders on small-molecule microarrays, primary screen, biochemical, small-molecule microarray, 635 nm fluorescence scan (AID 1106); conditions: DKK1 binding, higher = more signal;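 note: score merges emission near 667 nm with signal to noise over three replicate slides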
# [10] = tested on: Inhibin beta A chain (activin A); test: INHBA (activin A) binders on microarrays, primary screen, biochemical, small-molecule microarray, 635 nm fluorescence scan (AID 1107); conditions: small-molecule microarray binding, higher = more signal;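 note: mouse activin A protein probed at 4.33 µg/mL on printed slides; score merges bound-protein fluorescence near 667 nm with spot signal-to-noise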
# Sequence of Follistatin-related protein 3 (Homo sapiens) (O95633 whole entry, looked up): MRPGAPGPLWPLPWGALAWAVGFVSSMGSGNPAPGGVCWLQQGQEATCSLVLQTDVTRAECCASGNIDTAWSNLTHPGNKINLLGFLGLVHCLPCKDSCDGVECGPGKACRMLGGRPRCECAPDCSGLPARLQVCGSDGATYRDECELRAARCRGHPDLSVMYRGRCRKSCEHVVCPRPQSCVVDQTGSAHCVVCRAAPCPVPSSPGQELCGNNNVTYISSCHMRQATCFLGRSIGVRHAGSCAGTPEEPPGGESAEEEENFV
# Sequence of Epidermal growth factor receptor (Homo sapiens) (P00533 whole entry, looked up): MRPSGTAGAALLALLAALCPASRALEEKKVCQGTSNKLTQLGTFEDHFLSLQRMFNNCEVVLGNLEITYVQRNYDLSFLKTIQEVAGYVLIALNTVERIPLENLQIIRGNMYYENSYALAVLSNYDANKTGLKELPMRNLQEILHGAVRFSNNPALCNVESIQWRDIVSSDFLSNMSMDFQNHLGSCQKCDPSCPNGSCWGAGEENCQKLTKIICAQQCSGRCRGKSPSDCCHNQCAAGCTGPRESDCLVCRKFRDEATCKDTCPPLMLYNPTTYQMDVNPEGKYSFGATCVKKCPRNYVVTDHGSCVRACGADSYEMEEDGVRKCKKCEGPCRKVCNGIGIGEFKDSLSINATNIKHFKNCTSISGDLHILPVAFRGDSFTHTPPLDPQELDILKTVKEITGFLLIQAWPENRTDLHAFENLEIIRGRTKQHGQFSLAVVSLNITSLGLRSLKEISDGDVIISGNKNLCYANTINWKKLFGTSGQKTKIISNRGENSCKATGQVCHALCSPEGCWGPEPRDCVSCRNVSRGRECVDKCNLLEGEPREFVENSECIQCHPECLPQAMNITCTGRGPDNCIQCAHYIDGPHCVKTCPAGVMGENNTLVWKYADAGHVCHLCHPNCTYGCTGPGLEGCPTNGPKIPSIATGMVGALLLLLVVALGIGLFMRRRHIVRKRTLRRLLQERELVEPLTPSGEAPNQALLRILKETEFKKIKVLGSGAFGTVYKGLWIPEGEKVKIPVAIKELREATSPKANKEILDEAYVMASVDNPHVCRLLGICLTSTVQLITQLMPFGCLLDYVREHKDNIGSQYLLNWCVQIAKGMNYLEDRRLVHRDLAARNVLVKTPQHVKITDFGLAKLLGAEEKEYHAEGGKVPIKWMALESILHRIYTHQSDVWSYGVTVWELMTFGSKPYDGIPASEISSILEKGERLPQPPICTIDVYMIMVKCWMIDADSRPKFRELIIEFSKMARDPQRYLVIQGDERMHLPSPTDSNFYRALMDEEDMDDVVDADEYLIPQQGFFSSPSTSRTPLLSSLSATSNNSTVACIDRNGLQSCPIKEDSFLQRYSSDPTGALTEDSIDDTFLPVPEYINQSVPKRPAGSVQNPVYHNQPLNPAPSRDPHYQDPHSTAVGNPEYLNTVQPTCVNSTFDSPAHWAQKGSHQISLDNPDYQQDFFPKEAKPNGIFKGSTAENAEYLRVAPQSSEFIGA
# Sequence of Dickkopf-related protein 1 (Homo sapiens) (O94907 whole entry, looked up): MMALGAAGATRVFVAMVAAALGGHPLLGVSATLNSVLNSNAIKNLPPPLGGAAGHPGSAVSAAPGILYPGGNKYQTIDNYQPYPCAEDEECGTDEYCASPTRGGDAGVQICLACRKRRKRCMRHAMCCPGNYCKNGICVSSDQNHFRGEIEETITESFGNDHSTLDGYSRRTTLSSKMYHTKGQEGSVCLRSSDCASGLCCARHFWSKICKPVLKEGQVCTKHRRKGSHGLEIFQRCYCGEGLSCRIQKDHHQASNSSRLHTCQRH
# Sequence of Fibroblast growth factor 10 (Homo sapiens) (O15520 whole entry, looked up): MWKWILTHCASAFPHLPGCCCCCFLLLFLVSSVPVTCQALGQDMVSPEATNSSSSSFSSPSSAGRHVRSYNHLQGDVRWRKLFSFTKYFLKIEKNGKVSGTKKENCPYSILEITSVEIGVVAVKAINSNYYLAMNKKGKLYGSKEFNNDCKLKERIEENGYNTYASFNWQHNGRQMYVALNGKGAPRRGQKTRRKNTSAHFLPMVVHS
SMILES,composite z-score [1],composite z-score [2],composite z-score [3],z-score [4],composite z-score [5],composite z-score [6],composite z-score [7],composite z-score [8],composite z-score [9],composite z-score [10]
CN1C(=O)C2C=CC(C(O)C(C)(C)C)N(Nc3ccccc3)C2C1=O (stereo not given),1.24,-0.108,0.211,1.06 (inactive),-0.0353,-0.0258,-0.639,-0.543,-0.406,0.941
CC(c1ccccc1)C(O)C1C=CC2C(=O)N(c3ccccc3)C(=O)C2N1Nc1ccccc1F (stereo not given),0.308,0.535,1.09,-1.02 (inactive),0.356,0.214,-0.0346,0.683,-0.526,0.913
C=C(C)[C@@H]1CC=C(C(O)C2C=CC3C(=O)N(Cc4ccccc4)C(=O)C3N2n2cnnc2)CC1 (stereo not given in full),0.827,0.546,1.11,-0.925 (inactive),-0.394,-0.724,-0.608,-0.739,-0.665,1.34
COc1c(C)cc(-c2cc3c(c(-c4ccccc4)n2)[Si](C(C)C)(C(C)C)O[C@H]3c2ccccc2)cc1C,-0.14,-0.16,-0.327,0.139 (inactive),0.397,0.02,0.0111,0.168,0.211,0.0244
CCCCC(=C=CC[C@H](O)c1ccccc1OCCO)C[C@H](O)c1cc(Cl)cc(Cl)c1O,1.26,0.0947,0.0444,0.23 (inactive),0.345,0.24,-0.619,0.179,-0.429,0.796
C=CCOC(=O)[C@@H]1[C@H]2C(=O)O[C@H](c3ccccc3)[C@H](c3ccccc3)N2[C@H](c2ccc(OCCOC(=O)[C@H]3C[C@H]4C(=O)N[C@@H](CCCC[N+](C)(C)C)C(=O)N4[C@H]3c3cccc(OCCO)c3)cc2)[C@@]12C(=O)Nc1ccc(I)cc12,1.53,0.135,-0.0036,-0.241 (inactive),1.21,1.29,1.32,1.43,1.7,0.538
COc1ccc([Si](C)(C)[C@H]2[C@H](CC(=O)N3CCC[C@H]3CO)O[C@@]3(C(=O)N(Cc4cccc(N5CCC5=O)c4)c4ccccc43)[C@@H]2C)cc1,1.11,-0.0732,-0.222,0.566 (inactive),1.4,1.27,0.993,1.45,0.672,0.728
NC(=O)[C@@]1(CCS(=O)(=O)c2ccccc2)N=C(c2ccc(OCCCO)cc2)O[C@H]1c1ccccc1,1.28,0.518,0.7,-0.675 (inactive),1.08,0.953,-0.151,-0.437,0.015,0.564
C=C(C(=O)CC[C@H](OC(=O)c1cccnc1)c1ccccc1OCCO)C(C)C,1.14,-0.109,-0.0641,3.21 (inactive),1.56,0.98,1.25,1.13,0.962,1.11
COc1cc(NN2C(C(O)c3ccccc3)C=CC3C(=O)N(c4ccccc4)C(=O)C32)cc(OC)c1OC (stereo not given),1.53,0.256,0.862,-0.412 (inactive),1.28,1.14,0.257,1.47,0.0142,0.706
COCCOC(=O)N1C(=O)[C@@]2(c3cc(C#CCCO)ccc31)[C@H](c1ccc(O)cc1)N1[C@H](c3ccccc3)[C@H](c3ccccc3)OC(=O)[C@H]1[C@@H]2C(=O)N1CCCCCCC1,1.4,1.51,0.885,0.242 (inactive),1.13,1.26,0.483,1.39,0.771,1.59
C=C(COC)/C(=C/C[C@H](OC(C)=O)c1ccccc1OCCO)c1cnc2ccccc2c1,0.279,-0.0732,-0.0887,0.11 (inactive),1.16,0.521,0.486,1.41,0.743,1.85
CCCC[C@@H]1C[C@H]1[C@@H](NC(=O)c1ccco1)c1ccccc1,-1.69,-0.145,1.01,0.00344 (inactive),-1.01,-1.31,-2.01,-1.63,-2.05,0.735
